Results filed as inconclusive are left out. The source made the active and inactive calls. Calls follow the shape of the dose curve; as a rule, active = well fitted inhibition curve with a large enough effect; inconclusive = small, poorly fitted or top-dose-only effect; inactive = flat fitted curve, though single readings scatter.
% is scaled to controls: 0 for no effect and ±100 for the full control effect; potency is read from the fitted curve at half-maximal effect.

The experiment has as its system CRL-7250. The experiment can be described thus: Cytotoxic Profiling of Annotated Libraries Using Quantitative High-Throughput Screening (AID 1296008). Also: nearly all actives have a fitted effect of over 60% in size. Conditions: Five cell lines viability, CellTiter-Glo ATP luminescence, 48-72 h; max response: active compounds read low. In outline: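 Compounds were pin-transferred onto cells and incubated 48 or 72 hr at 37 degree Celsius, 95% humidity. CellTiter-Glo was added, plates sat 10 min at room temperature, then ATP-coupled luminescence was imaged as the viability read-out.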
For the molecule `Clc1cccc(COc2cncc(N3CCNCC3)n2)c1`, the molecule was classed as inactive.
Turning to `COc1ccccc1OCCNCC(O)CCOc1cccc2[nH]c3ccccc3c12` (stereo not given), the outcome was inactive.
Regarding `O=C(Nc1ccc(Cl)cc1)Nc1cccc(-c2cccc(N3CCCC3)n2)c1`, the max response was -4.95% (inactive).
For the molecule `CC1(NC(=O)c2ccc(C#Cc3cccc(F)c3)cn2)COC1`, the max response is 4.8% (inactive).
Turning to `O=C(Nc1cccc2cccnc12)c1ccc(N2C(=O)[C@@H]3C4C=CC(C4)[C@@H]3C2=O)cc1`, the Potency was 1.3 µM (active).
With `Cc1c(NC(=O)OCC2COCCN2)cn2ncnc(Nc3ccc4c(cnn4Cc4cccc(F)c4)c3)c12` (stereo not given), the max response is -30.6% (inactive).
Consider `CCN(CC)CCCS(=O)(=O)N[C@H](CCc1ccccc1)c1nc(Cc2ccc(Br)cc2)no1`, for which the max response was -4.82% (inactive).
Same read-out and setting: the value for `COc1ccccc1C(=O)Nc1cc2c(cc1N1CCCC1)n(C)c(=O)n2C` was -29% (inactive).
Take `Fc1ccc(N2CCCCC2)c(NC(=S)c2ccncc2)c1`: the max response was 3.95% (inactive).
With `O[C@@](Cc1ncc(CC2(C(F)(F)F)CC2)[nH]1)(c1ccc(-n2cccn2)cc1)C(F)(F)F`, the molecule was classed as inactive.
With `Clc1ccc(Cn2c(Cc3ccccc3)nc3ccccc32)cc1`, the max response was -7.75% (inactive).
As for `CCOc1cn(-c2ccc(F)cc2C)nc1C(=O)Nc1ccc(Oc2ccnc3cc(OC)c(OC)cc23)c(F)c1`, the max response was -25.1% (inactive).
On to `CCNC1(C(N)=O)CCN(c2ncnc3c2nc(-c2ccccc2Cl)n3-c2ccc(Cl)cc2)CC1`, for which the call was inactive.
`COc1ccc(CCCN2CCC(COC(c3ccccc3)c3ccccc3)CC2)cc1`: the max response was -2.98% (inactive).
On to `COc1cc(C(=O)O)ccc1NC(=O)C1NC(CC(C)(C)C)C(C#N)(c2ccc(Cl)cc2F)C1c1cccc(Cl)c1F` (stereo not given), for which the max response was -18.8% (inactive).
Take `O=C(c1c(F)ccc(NS(=O)(=O)N2CC[C@@H](F)C2)c1F)c1c[nH]c2ncc(-c3cnc(C4CC4)nc3)cc12`: the Potency is 23.1 µM (active).
For `CNc1nc(NCc2ccc(NS(C)(=O)=O)cc2Cl)cc(-c2ccccn2)n1`, the Potency was 20.6 µM (active).
In the case of `N#Cc1ccc(N2N=C3c4ccc(C(=O)O)cc4CC[C@@H]3[C@@H]2C2CCCC2)cc1Cl`, the max response is 1.36% (inactive).
As to `CNc1nc(Nc2ccc(C(=O)N3CCOCC3)cc2OC)nc2[nH]cc(Cl)c12`, the max response was 1.38% (inactive).
As to `Cn1ncc2cc(-c3cnc(N)c(Cl)c3N3CCC4(CCNC4=O)CC3)ccc21`, the outcome was inactive.
As to `CC(C)(O)c1ccn2c(-c3ccc(F)c(-c4ccc(F)cc4C#N)c3)cnc2c1F`, the max response was -19.9% (inactive).
Still for that read-out and setting: the value for `CC(C)=CCC[C@](C)(O[C@@H]1O[C@H](CO[C@@H]2OC[C@@H](O)[C@H](O)[C@H]2O)[C@@H](O)[C@H](O)[C@H]1O)[C@H]1CC[C@]2(C)[C@@H]1[C@H](O)C[C@@H]1[C@@]3(C)CC[C@H](O[C@@H]4O[C@H](CO)[C@@H](O)[C@H](O)[C@H]4O)C(C)(C)[C@@H]3CC[C@]12C` was -26.7% (inactive).
For the molecule `O=S(=O)(c1ccccc1)N(CC(F)(F)F)c1ccc(C(O)(C(F)(F)F)C(F)(F)F)cc1`, the call was inactive.
On to `COc1ccnc(CS(=O)c2nc3cc(OC(F)F)ccc3[nH]2)c1OC` (stereo not given), for which the max response was -13.2% (inactive).
On the same count and under the same terms, the value for `Cc1cc(C)cc(-c2cnc3cc(Cl)c(-c4cccc(O)c4)cc3c2OCCCN)c1` was 3.3% (inactive).
With `CC(C)=C[C@@H]1[C@H](CO[C@@H]2O[C@H](CO)[C@@H](O)[C@H](O)[C@H]2O)C1(C)C`, the call was inactive.
With `CNc1cccc(CCOc2ccc3c(c2)CN(CC(F)(F)F)C(=O)[C@H](CC(=O)O)C3)n1`, the Potency was 0.082 µM (active).
As to `O=C(COc1ccc2ccccc2c1Br)Nc1cccnc1`, the max response was -18.6% (inactive).
With `CC1(CO)CC2C(O)C3=C(CC(C)(O)C2C1)C(=O)OC3` (stereo not given), the max response is -1.99% (inactive).
On to `CCCCc1c(-c2ccc(OC)cc2)[nH]c2nccnc12`, for which the molecule was called inactive.
Take `COc1ccc(S(=O)(=O)N2CCC[C@H]2C(=O)Nc2cc(C)cc(C)c2)cc1`: the max response was 2.15% (inactive).
As to `CCCC(Nc1nc(-c2ccc(NC(=O)NCC)c(OC)c2)ncc1C)c1cccnc1` (stereo not given), the Potency was 0.206 µM (active).
As for `Cc1cc(C)c2c(c1)C(N(Cc1cc(C(F)(F)F)cc(C(F)(F)F)c1)c1nnn(C)n1)CCCN2CC1CCC(C(=O)O)CC1` (stereo not given), the max response is 2.9% (inactive).
`CC(C)=CCC/C(C)=C/COCC1OC(n2ccc(=O)[nH]c2=O)C(O)C1O` (stereo not given): the max response was -3.59% (inactive).
The same measure, in the same setting: then `O=C(CNC(=O)c1cccc(C(F)(F)F)c1)N[C@@H]1CCN(Cc2ccc(Cl)cc2)C1`, with -11.8% (inactive).
In the case of `O=C(NCc1nc2ccccc2c(=O)n1-c1ccc(F)cc1)Nc1ccc(Cl)c(C(F)(F)F)c1`, the call was inactive.
As to `CCCN1CCC=C(c2cc(-c3ccc(C)cc3)no2)C1`, the outcome was inactive.
For the molecule `C[C@]12CC[C@@H]3c4ccc(O)c(O)c4CC[C@H]3[C@@H]1CCC2=O`, the max response is -7.43% (inactive).
`COc1cc2c(cc1-c1c(C)noc1C)ncc1[nH]c(=O)n(C(C)c3ccccn3)c12` (stereo not given): the Potency is 5.8 µM (active).
With `C/C=C/C=C/C=C/C(=O)O[C@@H]1C=C2COC(=O)[C@]2(O)[C@@]2(C)CCCC(C)(C)[C@H]12`, the max response is -25.9% (inactive).

The values are drawn from PubChem BioAssay (NCATS).
